# From the supplement of paper PMC6555819
# Legend:
# Assay in all cases: PBM binding z-score (relative to random genomic background probes); higher = stronger binding; sequences stand for … in GC…GCGATTGACAGCGTAGAATGAAGG
# [1] = tested on: RARb homodimer (NR concentration 270 nM)
# Outline: (§1)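 Binding buffer was PBS pH 7.4 with 2% milk, 0.02% Triton X-100, 1 mM DTT, 0.2 mg/mL BSA and 0.4 mg/ml salmon testes DNA. In it, ligand-free nuclear receptor dimers were incubated 1 h on custom Agilent 4×180K protein-binding microarrays carrying double-stranded probes. Antibodies against each partner (one per run) detected binding, and z-scores were calculated against random background probes after regression normalization of scanned fluorescence.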
# [2] = tested on: RARg:RXRa (NR concentration 270 nM, RXRa partner concentration 90 nM)
# Outline: as §1
# [3] = tested on: RARg homodimer (NR concentration 270 nM)
# Outline: as §1
# [4] = tested on: RXRa DBDmut IVT, anti-RXR (DBD mutation: RXRa K156A/R161A, NR concentration 90 nM)
# Outline: as §1
# [5] = tested on: RXRa homodimer (NR concentration 180 nM)
# Outline: as §1
# [6] = tested on: THRa:RXRa (NR concentration 90 nM, RXRa partner concentration 90 nM)
# Outline: as §1
# [7] = tested on: THRa homodimer (NR concentration 90 nM)
# Outline: as §1
# [8] = tested on: VDR homodimer (NR concentration 270 nM)
# Outline: as §1
Sequence,PBM binding z-score [1],PBM binding z-score [2],PBM binding z-score [3],PBM binding z-score [4],PBM binding z-score [5],PBM binding z-score [6],PBM binding z-score [7],PBM binding z-score [8]
CTCGAAAGGTCGTGCTCAGGTGTGTATACCAAAC,2.72,4.45,3.62,2.5,4.71,3,0.4,0.893
TCTTGTAGATCAACAGGACGTTAAGAAAGATCGA,-0.694,0.531,0.151,0.714,0.45,0.0444,-0.626,-0.395
TAGTCTAGGTCATTGGGCCAGTATAGTACGCATC,3.08,3.92,4.79,1.95,3.26,3.32,1.55,1.87
ATATGTAGGTTACATCCGGGTCATTCACGCTATG,2.82,4,2.31,1.39,3.38,3.86,2.6,3.12
CAAACTAGTTCACAGAGGTCAAAGTCCGTGCGTA,4.92,6.03,5.68,3.93,6.83,4.01,1.93,7.92
ACTAGCAGGCCAAGGATCACTCAAGATTAGTCCG,-0.025,0.215,0.422,-0.378,0.137,-0.0655,-0.556,-0.55
CCGACTGGGGCATAAGGTTACCAAAAGCCAGCCC,1.97,1.72,0.905,-0.369,1.3,2.24,1.14,0.0369
